Outcome and AC50 data for 21 compounds are collected here from PubChem BioAssay (EPA / NIEHS).

In general, AC50 refers to the concentration giving half of the maximal activity seen.

Active and inactive are the calls of the source. How the source made its calls: active means hit-call score of the fitted dose curve at least 0.9, where 1 is the maximum; inactive means score below 0.9.

This test in a line: ATG_CRE_CIS: Attagene CIS-FACTORIAL HepG2 Assay for human cAMP Responsive Element (CRE) binding protein 3 (AID 2282926). The note with it: HepG2 CRE cis-reporter, Attagene multiplexed mRNA; actives raise or lower the signal. A digest of the protocol:
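Assay format: transient reporter transfection of HepG2, 24 h treatment, total RNA isolation with DNase I step. Reporter abundance read by fluorescence after PCR and capillary separation; DMSO-normalised gain or loss fitting.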
Take `Nc1cc(Cl)c(N)c(Cl)c1`: the compound was called inactive.

`O=C(CC(=O)C(F)(F)C(F)(F)F)C(F)(F)F`: the outcome was inactive.

As for `FC(F)(F)C(F)(F)CNCC(F)(F)C(F)(F)F`, the call was inactive.

As for `CCc1c(Br)c(Br)c(Br)c(Br)c1Br`, the compound was called inactive.

As for `C=C(C)C(=O)OCCC(F)(F)C(F)(F)C(F)(F)C(F)(F)C(F)(C(F)(F)F)C(F)(F)F`, the call was inactive.

`C=CC(=O)OCC(F)(F)C(F)(F)C(F)(F)C(F)(F)COC(=O)C=C`: the AC50 was 43.5 µM (active).

As to `CCc1ccc(C(c2ccc(CC)cc2)C(Cl)Cl)cc1`, the call was inactive.

`CO[Si](OC)(c1ccccc1)c1ccccc1`: the outcome was inactive.

As to `Cc1cc(C)cc(O)c1`, the compound was classed as inactive.

In the case of `CCCCCCOC(=O)c1ccccc1O`, the call was inactive.

For `O=C(O)C(F)(F)C(F)(F)C(F)(F)C(F)(F)C(F)(F)C(F)(F)C(F)(F)C(F)(F)C(F)(F)C(F)(F)C(F)(F)C(F)(F)F`, the compound was called inactive.

Consider `CCCCCCS`, for which the call was inactive.

For the compound `CCCCOc1ccc(N)cc1`, the result was inactive.

Take `c1ccc(-c2ccccc2-c2ccccc2)cc1`: the call was inactive.

`FC(F)(F)C(F)(F)C(F)(F)C(F)(F)C(F)(F)C(F)(F)C(F)(F)C(F)(F)CCS`: the outcome was inactive.

Regarding `CCCCNc1ccccc1`, the outcome was inactive.

Regarding `OCC(F)(F)C(F)(F)C(F)(F)C(F)(F)C(F)(F)C(F)(F)F`, the call was inactive.

`O=C(O)C(F)(F)C(F)(F)C(F)(F)C(F)(F)F`: the call was inactive.

For the compound `Cc1ccc(S(=O)(=O)OCC(F)(F)C(F)(F)C(F)(F)C(F)(F)C(F)(F)C(F)F)cc1`, the outcome was inactive.

Consider `CCCCCCOC(=O)c1ccccc1`, for which the result was inactive.

For `CCN(Cc1cccc(S(=O)(=O)O)c1)c1ccc(C(=C2C=CC(=[N+](CC)Cc3cccc(S(=O)(=O)O)c3)C=C2)c2ccc(O)cc2S(=O)(=O)[O-])cc1`, the outcome was inactive.
